Test [1] can be described thus: qHTS assay to identify small molecule agonists of the sonic hedgehog signaling (Shh) pathway (AID 1259368; calls by dose curve;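 further: NIH/3T3-derived 3T3Gli1-Luc cells carrying a stable Gli1-driven firefly luciferase reporter; series mostly up to about 92 µM; nearly all actives have a fitted effect of over 15% in size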). The procedure, abridged:
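Steps: seed 3T3 Gli1-Luc cells, incubate 4 hr at 37 C, pin-transfer compounds in DMSO alongside a positive control, incubate 24 hr, add luciferase detection reagent, wait 30 min at room temperature, read luminescence.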
A general note: In qHTS, concentration-response curves come from the screen itself.

A short description of test [2]: qHTS assay to identify small molecule antagonists of the sonic hedgehog signaling (Shh) pathway (AID 1259369; calls by dose curve; further: nearly all actives have a fitted effect of over 45% in size; further: potency means the concentration at half of the fitted maximal effect). The procedure, abridged:
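Inhibition of Shh signalling is measured as reduced Gli1-response-element firefly luciferase output in an NIH/3T3-derived stable reporter clone stimulated with conditioned medium for 24hr.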

The target of test [3] is Estrogen receptor beta (Homo sapiens) (UniProt Q92731). The test can be described thus: qHTS assay to identify small molecule agonists of the estrogen receptor beta (ER-beta) signaling pathway (AID 1259377; active means well fitted activation curve with a large enough effect in the signal ratio in the repeat runs, not every such curve was filed as active; the % refers to the signal ratio). The gist of the method: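 A UAS-controlled beta-lactamase reporter in ER-beta-UAS-bla HEK293T cells reports receptor activation. Compounds act for 16 hr at 37C in 2% charcoal-stripped serum, and a FRET substrate is read by fluorescence after 2 hours.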

Test [4] has the same target. The test can be described thus: qHTS assay to identify small molecule antagonists of the estrogen receptor beta (ER-beta) signaling pathway (AID 1259378; active means well fitted inhibition curve with a large enough effect in the signal ratio in the repeat runs, not every such curve was filed as active; the % refers to the signal ratio). The gist of the method:
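Antagonist mode: compounds added to beta-lactamase reporter HEK293T ER-beta-UAS cells stimulated with E2 (1nM final), 16 hr at 37C. LiveBLAzer B/G FRET substrate, 2 hours room temperature, fluorescence read-out.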

Test [5] in a line: qHTS assay to identify small molecule agonists of the androgen receptor (AR) signaling pathway in the presence of an antagonist - cell viability counter screen (AID 1259379).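 Further: MDA-kb2 human breast cancer cells carrying an MMTV luciferase reporter; series mostly up to about 92 µM; nearly all actives have a fitted effect of over 25% in size.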 The procedure, abridged:
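Fluorescence from CellTiter-Fluor, added after 15 hr and read 1 hr later, gave cell viability. Cells were MDA-kb2 exposed to compounds (15 concentrations) in the presence of 3.0uM nilutamide at 37C, 0% CO2.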

Test [6] in a line: qHTS assay to identify small molecule agonists of the estrogen receptor beta (ER-beta) signaling pathway - cell viability counter screen (AID 1259380). Further: nearly all actives have a fitted effect of over 30% in size. The gist of the method:
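Same-well viability counter screen. Cells: ER-beta-UAS-bla HEK293T, plated 6 hr before compound, in 2% charcoal-stripped FBS. Compound exposure 16 hr, 37C; viability by CellTiter-Glo luminescence after 30 min at room temperature.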

Test [7] in a line: qHTS assay to identify small molecule antagonists of the estrogen receptor beta (ER-beta) signaling pathway - cell viability counter screen (AID 1259382).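 Further: HEK293T cells carrying ER-beta-UAS-bla reporter stimulated with estradiol; series mostly up to about 92 µM; nearly all actives have a fitted effect of over 55% in size.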 The gist of the method:
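Following a 6 hr plating period, HEK293T cells carrying a UAS-driven beta-lactamase reporter under ER-beta control received compounds and 1nM E2 (final). After 16 hr at 37C and 2 hr substrate loading, CellTiter-Glo luminescence indicated viability.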

A short description of test [8]: qHTS assay to identify small molecule agonists or antagonists of the thyroid stimulating hormone receptor (TSHR) signaling pathway - wild type cell line counter screen (AID 1259384; calls by dose curve). The gist of the method: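 Counter screen in untransfected Hek293: compounds (15-point titration, triplicate) plus phosphodiesterase inhibitor Ro20-1724 added after 18 h plating; 30 min RT. Intracellular cAMP via competitive d2/cryptate immunoassay, 1 h incubation.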

The nature of test [9]: qHTS assay to identify small molecule agonists of the estrogen receptor alpha (ER-alpha) signaling pathway in the presence of an antagonist - cell viability counter screen (AID 1259386).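 Further: series mostly up to about 92 µM; cells exposed to compounds for 22 h at 37 °C before the viability read; nearly all actives have a fitted effect of over 30% in size.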 The gist of the method: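 Cells are starved of estrogens for 5 days in charcoal-stripped serum, seeded for 24hr and co-treated with ICI-182,780 (10.0nM final) and test compounds. After 22hr at 37C, viability is read as CellTiter-Fluor fluorescence.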

The target of test [10] is Progesterone receptor (Homo sapiens) (UniProt P06401). The test can be described thus: qHTS assay to identify small molecule agonists of the progesterone receptor (PR) signaling pathway (AID 1346784; calls by dose curve; further: nearly all actives have a fitted effect of over 30% in size). The gist of the method:
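Agonist mode, quantitative HTS format in a HEK 293T line expressing a UAS-controlled beta-lactamase reporter; 16 hr compound exposure at 37C in 2% charcoal-stripped FBS, then LiveBLAzer B/G FRET fluorescence.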

The target is the same in test [11]. The test can be described thus: qHTS assay to identify small molecule antagonists of the progesterone receptor (PR) signaling pathway (AID 1346795; active means well fitted inhibition curve with a large enough effect in the signal ratio in the repeat runs, not every such curve was filed as active; the % refers to the signal ratio). The gist of the method:
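HEK293T PR-UAS-bla reporter cells in charcoal-stripped serum (2%) received compound after a 6 hr settling period, followed by R5020 agonist at 1 nM final; 16 hr incubation preceded the FRET substrate step and fluorescence measurement.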

Test [12] is described as follows: qHTS assay to identify small molecule antagonists of the progesterone receptor (PR) signaling pathway - cell viability counter screen (AID 1346798). Further: nearly all actives have a fitted effect of over 50% in size. Further: potency means the concentration at half of the fitted maximal effect. The gist of the method:
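Same-well multiplex: after 16 hr at 37C with compound and R5020 stimulation, HEK293T cells carrying a UAS-bla reporter received LiveBLAzer substrate (2 hr RT), then CellTiter-Glo (30 min RT) for luminescent viability.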

Test [13] in a line: qHTS assay to identify small molecule agonists of the progesterone receptor (PR) signaling pathway - cell viability counter screen (AID 1346799; calls by dose curve; further: nearly all actives have a fitted effect of over 45% in size). The procedure, abridged: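 Counter screen for cytotoxicity: compound-treated PR-UAS-bla HEK293T cells (16 hr, 37C, 5% CO2) were assayed with CellTiter-Glo, luminescence measured after 30 min at room temperature.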
Test [14] can be described thus: qHTS assay to identify small molecule antagonists of the TGF-beta/Smad signaling pathway - cell viability counter screen (AID 1346824). Further: nearly all actives have a fitted effect of over 50% in size. The procedure, abridged:
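Cytotoxicity counter-screen run in the same wells as the beta-lactamase Smad reporter read: CellTiter-Glo luminescence after 30 min at room temperature. HEK 293T SBE-bla cells had 5 hr compound exposure at 37 C with TGF-beta1 (0.25 ng/mL stock).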

Test [15] can be described thus: qHTS assay to identify small molecule agonists of the TGF-beta/Smad signaling pathway - cell viability counter screen (AID 1346829). Further: top concentration of the series differs between compounds; nearly all actives have a fitted effect of over 45% in size. The gist of the method: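 Tox21 qHTS format: SBE-bla HEK 293T cells treated with DMSO-dissolved compounds for 5 hr; CellTiter-Glo luminescence after 30 min at room temperature.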
The nature of test [16]: qHTS assay to identify small molecule agonists of the TGF-beta/Smad signaling pathway (AID 1346859; active means well fitted activation curve with a large enough effect in the signal ratio in the repeat runs, not every such curve was filed as active; the % refers to the signal ratio; further: series mostly up to about 77 µM). The procedure, abridged:
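Smad-responsive beta-lactamase reporter cells (HEK 293T) received compounds from DMSO stocks after overnight attachment, were incubated 5 hr, then treated 2 hr with FRET substrate before dual-emission fluorescence measurement (405 nm excitation).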

For test [17], the target named is Thyrotropin-releasing hormone receptor (Homo sapiens) (UniProt P34981). The test can be described thus: qHTS assay to identify small molecule antagonists of the thyrotropin-releasing hormone receptor (TRHR) signaling pathway (AID 1346877; active means well fitted inhibition curve with a large enough effect in the repeat runs, not every such curve was filed as active; further: series mostly up to about 51 µM). The procedure, abridged: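 Cells (TRHR-HEK293) are plated and kept 18 h at 37 °C/5% CO2. A calcium-sensitive dye is added for 2 h, compound follows for 5 min at room temperature, and TRH is then given at 1 nM final.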

The target of test [18] is Estrogen receptor (Homo sapiens) (UniProt P03372). Briefly: qHTS assay to identify small molecule agonists of the estrogen receptor alpha (ER-alpha) signaling pathway in the presence of an antagonist (AID 1259383; calls by dose curve; further: top concentration of the series differs between compounds; nearly all actives have a fitted effect of over 15% in size). The procedure, abridged: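 Cells are hormone-deprived for 5 days (charcoal-stripped FBS, no phenol red), plated for 24hr, spiked with 10.0nM ICI-182,780, then dosed at 15 concentrations. After 22hr at 37C, ONE-Glo luminescence reports ERE-luciferase activity.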

Test [19] deals with Thyrotropin receptor (Homo sapiens) (UniProt P16473). Briefly: qHTS assay to identify small molecule antagonists of the thyroid stimulating hormone receptor (TSHR) signaling pathway (AID 1259385; calls by dose curve; further: nearly all actives have a fitted effect of over 20% in size). The gist of the method:
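Antagonist mode: compound-treated TSHR-expressing HEK293 cells were stimulated with 1.5 ng/mL TSH (final) in presence of Ro20-1724 for 30 min at RT. HTRF cAMP detection after 1 h; each compound tested at 15 concentrations, triplicate.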

The structures appear in SMILES notation. Values without a mark were called inactive. Results filed as inconclusive are left out. Active and inactive are the calls of the source. Unless noted, the call rests on the fitted dose curve; in most records, active means well fitted curve in the direction sought with a large enough effect in the repeat runs; inconclusive means weak or mixed curves; inactive means no such curve, though single readings can be large; an effect the other way counts as inactive or inconclusive.

This passage reports Potency and outcome results from PubChem BioAssay (Tox21).

Sequence of Thyrotropin-releasing hormone receptor (Homo sapiens) (P34981 whole entry, looked up): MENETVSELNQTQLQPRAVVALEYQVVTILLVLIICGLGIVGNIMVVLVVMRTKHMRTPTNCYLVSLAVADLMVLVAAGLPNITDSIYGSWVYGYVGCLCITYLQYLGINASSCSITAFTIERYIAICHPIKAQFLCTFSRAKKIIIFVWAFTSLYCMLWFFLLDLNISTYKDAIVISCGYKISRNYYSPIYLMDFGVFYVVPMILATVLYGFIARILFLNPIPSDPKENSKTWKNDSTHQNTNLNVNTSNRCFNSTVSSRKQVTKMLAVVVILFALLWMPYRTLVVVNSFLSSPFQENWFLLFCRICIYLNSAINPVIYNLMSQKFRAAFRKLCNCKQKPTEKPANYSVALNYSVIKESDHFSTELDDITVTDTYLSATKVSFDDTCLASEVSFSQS
Sequence of Progesterone receptor (Homo sapiens) (P06401 whole entry, looked up): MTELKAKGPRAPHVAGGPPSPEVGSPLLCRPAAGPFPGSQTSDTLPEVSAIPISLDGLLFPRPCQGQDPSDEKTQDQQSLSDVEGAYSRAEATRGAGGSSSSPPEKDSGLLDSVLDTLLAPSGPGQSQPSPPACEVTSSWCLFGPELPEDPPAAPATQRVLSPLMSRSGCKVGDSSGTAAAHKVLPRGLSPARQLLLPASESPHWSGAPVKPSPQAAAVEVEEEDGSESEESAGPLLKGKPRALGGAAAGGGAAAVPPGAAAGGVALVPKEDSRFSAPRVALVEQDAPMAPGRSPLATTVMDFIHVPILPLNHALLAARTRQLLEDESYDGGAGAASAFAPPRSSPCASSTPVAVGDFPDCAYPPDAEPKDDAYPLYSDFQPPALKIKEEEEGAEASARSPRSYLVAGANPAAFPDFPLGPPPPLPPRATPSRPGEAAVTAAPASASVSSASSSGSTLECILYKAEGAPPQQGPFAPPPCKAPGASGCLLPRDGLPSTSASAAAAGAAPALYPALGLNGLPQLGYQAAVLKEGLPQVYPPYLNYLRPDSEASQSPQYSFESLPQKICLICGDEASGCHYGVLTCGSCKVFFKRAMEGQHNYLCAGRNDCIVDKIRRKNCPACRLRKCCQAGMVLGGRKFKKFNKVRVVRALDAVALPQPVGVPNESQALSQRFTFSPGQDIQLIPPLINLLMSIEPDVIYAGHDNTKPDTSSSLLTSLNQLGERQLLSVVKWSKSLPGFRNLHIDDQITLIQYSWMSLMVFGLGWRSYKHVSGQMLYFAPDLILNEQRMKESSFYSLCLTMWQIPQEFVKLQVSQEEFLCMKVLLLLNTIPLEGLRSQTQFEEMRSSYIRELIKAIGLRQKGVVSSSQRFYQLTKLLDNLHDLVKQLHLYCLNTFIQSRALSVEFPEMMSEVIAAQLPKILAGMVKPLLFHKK
Sequence of Estrogen receptor (Homo sapiens) (P03372 whole entry, looked up): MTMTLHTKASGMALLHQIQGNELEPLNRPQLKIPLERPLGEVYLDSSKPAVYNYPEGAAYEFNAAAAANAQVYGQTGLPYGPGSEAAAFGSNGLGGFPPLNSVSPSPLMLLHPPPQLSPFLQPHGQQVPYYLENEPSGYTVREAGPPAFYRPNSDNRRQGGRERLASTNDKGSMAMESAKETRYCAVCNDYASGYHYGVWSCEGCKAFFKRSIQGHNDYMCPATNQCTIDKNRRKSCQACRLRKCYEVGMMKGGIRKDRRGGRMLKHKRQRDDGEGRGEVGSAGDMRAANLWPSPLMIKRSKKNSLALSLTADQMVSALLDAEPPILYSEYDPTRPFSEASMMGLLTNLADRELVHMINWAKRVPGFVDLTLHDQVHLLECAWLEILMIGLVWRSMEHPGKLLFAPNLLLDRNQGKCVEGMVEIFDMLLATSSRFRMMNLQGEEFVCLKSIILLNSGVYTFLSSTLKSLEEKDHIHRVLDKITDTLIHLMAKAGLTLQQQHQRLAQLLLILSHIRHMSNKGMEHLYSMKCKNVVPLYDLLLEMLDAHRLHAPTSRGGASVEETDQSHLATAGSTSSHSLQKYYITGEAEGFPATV
Sequence of Estrogen receptor beta (Homo sapiens) (Q92731 whole entry, looked up): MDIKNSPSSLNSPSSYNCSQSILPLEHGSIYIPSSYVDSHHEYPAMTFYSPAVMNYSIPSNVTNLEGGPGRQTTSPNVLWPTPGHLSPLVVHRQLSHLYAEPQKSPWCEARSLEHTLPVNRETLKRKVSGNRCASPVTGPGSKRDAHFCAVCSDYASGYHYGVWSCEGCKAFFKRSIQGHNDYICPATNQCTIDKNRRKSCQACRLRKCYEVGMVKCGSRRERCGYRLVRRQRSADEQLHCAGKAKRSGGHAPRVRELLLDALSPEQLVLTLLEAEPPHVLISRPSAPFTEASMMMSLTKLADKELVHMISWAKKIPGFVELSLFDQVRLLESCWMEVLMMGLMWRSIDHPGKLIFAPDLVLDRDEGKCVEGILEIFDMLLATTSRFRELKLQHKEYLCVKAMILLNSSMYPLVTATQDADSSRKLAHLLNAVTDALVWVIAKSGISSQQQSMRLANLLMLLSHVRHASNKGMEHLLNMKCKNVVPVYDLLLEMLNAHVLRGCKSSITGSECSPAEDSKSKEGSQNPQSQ
Sequence of Thyrotropin receptor (Homo sapiens) (P16473 whole entry, looked up): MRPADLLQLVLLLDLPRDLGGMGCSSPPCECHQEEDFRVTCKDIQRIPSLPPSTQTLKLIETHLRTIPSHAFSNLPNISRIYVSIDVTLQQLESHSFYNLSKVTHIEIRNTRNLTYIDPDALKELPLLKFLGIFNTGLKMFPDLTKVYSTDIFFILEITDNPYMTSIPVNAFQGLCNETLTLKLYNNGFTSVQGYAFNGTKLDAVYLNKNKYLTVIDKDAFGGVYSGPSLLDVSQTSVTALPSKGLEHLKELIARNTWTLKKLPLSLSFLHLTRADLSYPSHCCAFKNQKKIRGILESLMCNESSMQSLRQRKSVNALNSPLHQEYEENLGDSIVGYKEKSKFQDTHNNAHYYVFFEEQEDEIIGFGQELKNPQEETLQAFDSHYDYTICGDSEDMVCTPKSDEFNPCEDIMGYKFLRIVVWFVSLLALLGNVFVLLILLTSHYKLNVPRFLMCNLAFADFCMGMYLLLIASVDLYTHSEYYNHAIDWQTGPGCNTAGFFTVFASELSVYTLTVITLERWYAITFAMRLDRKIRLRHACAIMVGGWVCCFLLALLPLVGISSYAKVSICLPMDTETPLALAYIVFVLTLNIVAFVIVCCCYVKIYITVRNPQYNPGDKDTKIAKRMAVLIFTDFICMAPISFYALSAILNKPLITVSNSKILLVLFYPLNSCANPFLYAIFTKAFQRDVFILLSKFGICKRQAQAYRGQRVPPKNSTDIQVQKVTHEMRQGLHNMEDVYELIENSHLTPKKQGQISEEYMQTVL

Take `C#CC(C)(O)CC(C)C` (stereo unspecified): the Potency result in test [1], in test [2], in [4], in test [5], in test [6] and in test [7] was “inactive” each time. For the same molecule, the Potency result in test [10], in test [11], in test [12] and in test [13] was “inactive” throughout. Also, the molecule was called inactive in [3], in [8], in [9], in test [14], in test [15] and in [16]. In addition, the call in [17] was inactive.
For the molecule `C=C[Si](OC)(OC)OC`, the Potency result in test [1], in test [2], in test [4], in test [5], in test [6] and in test [18] was “inactive” in each case. Also, the Potency entry in [10], in test [11], in [12] and in test [13] was “inactive” throughout. The molecule was classed as inactive in [3], in test [9], in test [14], in test [16] and in [17].
Take `CCC(=O)Nc1cccc(N)c1`: the Potency entry in test [1], in test [2], in [4], in [5], in test [6] and in [18] was “inactive” in each case. In addition, the Potency result in test [19], in [10], in test [11], in test [12] and in test [13] was “inactive” in each case. Besides, the molecule was classed as inactive in [3], in test [9], in [14], in [15], in test [16] and in [17].
For `N#CC1(O)CCCCC1`, the Potency entry in test [1], in [4], in test [5], in [6], in test [19] and in test [11] was “inactive” in each case. Moreover, the Potency result in [12] and in test [13] was “inactive” each time. The Potency in [2] is 12.3 µM (active). Further, the result in test [3], in [8], in test [9], in [14], in test [15] and in test [16] was inactive.
As for `COc1cc(C)cc(O)c1`, the Potency entry in [1], in test [2], in [4], in test [5], in test [6] and in test [7] was “inactive” throughout. Also, the Potency entry in test [10], in test [11], in test [12] and in test [13] was “inactive” in each case. The call in test [3], in test [9], in [14], in test [15] and in test [16] was inactive.
As to `Cc1ccccc1C(=O)O`, the Potency result in test [1], in [2], in test [4], in test [5], in test [6] and in test [7] was “inactive” each time. The Potency result in test [10], in test [11] and in test [12] was “inactive” in each case. Moreover, the call in test [3], in [9], in test [14], in test [15] and in test [16] was inactive.
For the molecule `C=C(C)C(=O)NCCCN(C)C`, the Potency entry in test [1], in [2], in test [4], in test [6], in [7] and in test [11] was “inactive” throughout. For the same molecule, the Potency result in test [12] and in [13] was “inactive” each time. In addition, the molecule was called inactive in test [3], in test [9], in test [14], in test [15], in test [16] and in test [17].
As for `CC(C)(O)c1ccccc1`, the Potency result in [1], in test [2], in [4], in test [5], in [6] and in test [7] was “inactive” in each case. The Potency result in test [18] and in test [11] was “inactive” each time. The outcome in test [3], in test [9], in test [15], in [16] and in test [17] was inactive. Further, in test [12], the Potency was 52.2 µM (active).
